{"source": "the supplement of paper PMC4188521", "data": [{"compound": "CCc1cnn2c(NCc3ccc[n+]([O-])c3)cc(N3CCCC[C@H]3CCO)nc12 [dinaciclib]", "assay": "cell viability remaining relative to DMSO control; higher = less cytotoxic (more viable cells)", "details": "100 nM; 24 h", "summary_of_the_method": "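Solid tumour cell lines from commercial cell banks were exposed to 100 nM of the test compound for 24 hr, with final DMSO ≤0.2%. Viability was read as ATP luminescence with the CellTiter-Glo assay, following the manufacturer's instructions. Remaining viability is the ratio of light units in treated wells to DMSO-treated control wells, expressed as % of DMSO control. Values are means of 2–6 plates with triplicate wells per plate.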", "units": {"cell viability remaining": "%"}, "values": [{"target": "U2OS", "cell viability remaining": 36.4}, {"target": "SKMEL24", "cell viability remaining": 81.7}, {"target": "COV434", "cell viability remaining": 7.7}, {"target": "H1703", "cell viability remaining": 5.5}, {"target": "A498", "cell viability remaining": 68.3}, {"target": "OVTOKO", "cell viability remaining": 95.4}, {"target": "SKLMS1", "cell viability remaining": 82.9}, {"target": "HCC1500", "cell viability remaining": 46.2}, {"target": "DETROIT562", "cell viability remaining": 34.6}, {"target": "SHP77", "cell viability remaining": 50.2}, {"target": "OVCAR4", "cell viability remaining": 49.6}, {"target": "HCC1954", "cell viability remaining": 38}, {"target": "MDAMB436", "cell viability remaining": 67.8}, {"target": "CALU1", "cell viability remaining": 78.1}, {"target": "HCC1806", "cell viability remaining": 60}, {"target": "HEC1B", "cell viability remaining": 94.1}, {"target": "H661", "cell viability remaining": 34.6}, {"target": "HUTU80", "cell viability remaining": 27.1}, {"target": "SKOV3", "cell viability remaining": 81.1}, {"target": "COLO704", "cell viability remaining": 78.2}, {"target": "TOV21G", "cell viability remaining": 66.7}, {"target": "SKUT1", "cell viability remaining": 74.7}, {"target": "SNGM", "cell viability remaining": 98.3}, {"target": "ZR751", "cell viability remaining": 91.3}, {"target": "OVMANA", "cell viability remaining": 87.9}, {"target": "COLO679", "cell viability remaining": 68.6}, {"target": "SKLU1", "cell viability remaining": 82.6}, {"target": "H292", "cell viability remaining": 51.5}, {"target": "SKCO1", "cell viability remaining": 89.8}, {"target": "DU145", "cell viability remaining": 81.7}, {"target": "CAOV3", "cell viability remaining": 42.2}, {"target": "COLO320DM", "cell viability remaining": 17.1}, {"target": "MDAMB175VII", "cell viability remaining": 36}, {"target": "YAPC", "cell viability remaining": 56.3}]}]}
